# Laboratory results taken from PubChem BioAssay.
# For part of these data: Measured potencies and affinities stand elsewhere. Activity calls are given as the source filed them.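 How the source made its calls, unless noted: active means membrane potential signal rise above negative control mean plus 3 SD in both duplicates, also active in the earlier TRPC4 screen; inactive means the rest.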
# Assays:
# [1] = tested on: TRPC4 beta (transient receptor potential cation channel C4), mouse; experiment: TRPC4 cation channel opening, retest – cell-based, Fluo4 calcium, HEK293 TRPC4beta/mu-opioid, duplicates, 10 µM, confirmation (AID 2426;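 active means fluorescence ratio normalized to control raised more than 50% in primary screen plus both repeat runs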); details: Fluo4 calcium fluorescence, at 10 µM; active compounds read high
# [2] = tested on: transient receptor potential cation channel C4 beta (TRPC4), mouse; experiment: TRPC4 cation channel opening, second retest – cell-based, second round, Fluo4, HEK293 TRPC4beta/mu-opioid, 1 µM, confirmation (AID 2461;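 active means primary screen active and over 50% activation in each of two duplicate runs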); details: Fluo4 calcium fluorescence, at 1 µM; active compounds read high
# [3] = tested on: TRPC4 (transient receptor potential cation channel C4 beta), mouse; experiment: potentiation of DAMGO EC20 TRPC4 response – cell-based, second round, Fluo-4, HEK293 TRPC4beta/mu-opioid, 1 µM, confirmation (AID 2554;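 active means primary screen hit whose fluorescence ratio, in both repeats, exceeds the weak agonist control mean by 3 SD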); details: DAMGO EC20, Fluo-4 calcium flux, at 1 µM; active compounds read high
# [4] = tested on: TRPC4 beta (transient receptor potential cation channel C4), mouse; experiment: potentiation of DAMGO EC20 TRPC4 response – cell-based, Fluo-4, HEK293 TRPC4beta/mu-opioid, confirmation (AID 2555;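 active means primary screen hit whose calcium fluorescence ratio, in both repeats, exceeds the weak agonist control mean by 3 SD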); details: DAMGO EC20, Fluo-4 calcium flux, at 10 µM; active compounds read high
# [5] = molecular target: Short transient receptor potential channel 4 (Mus musculus) (UniProt Q9QUQ5); experiment: blockers of DAMGO-evoked TRPC4 calcium flux – cell-based, Fluo4, HEK293 TRPC4beta/mu-opioid, confirmation (AID 2636;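 active means calcium signal cut by more than 3 SD below the full-agonist control yet still positive, in both repeats and the earlier primary screen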); details: at 10 µM; active compounds read high
# [6] = molecular target: Short transient receptor potential channel 4 (Mus musculus) (UniProt Q9QUQ5); experiment: blockers of DAMGO-evoked TRPC4 calcium flux – cell-based, second round, Fluo4, HEK293 TRPC4beta/mu-opioid, 1 µM, confirmation (AID 2637;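 active means calcium signal ratio cut to more than 3 SD under the fully stimulated control mean yet still positive, in both repeats and the primary screen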;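 on inhibition: percent of integrated ratio relative to wells lacking test compound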); details: at 1 µM; active compounds read high
# [7] = molecular target: Short transient receptor potential channel 4 (Mus musculus) (UniProt Q9QUQ5); experiment: calcium entry via TRPC4 opening agents – cell-based, HEK293 TRPC4/mu-opioid, Fluo-4 calcium, dose response (AID 434937;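 active means primary screen activator hit with a dose response curve and TRPC4 channel activation at any tested dose; inactive means no activation, no dose response, or not a primary hit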)
# [8] = molecular target: Short transient receptor potential channel 4 (Mus musculus) (UniProt Q9QUQ5); experiment: potentiation of DAMGO-evoked TRPC4 calcium signal – cell-based, HEK293 TRPC4/mu-opioid, Fluo-4 calcium, EC20 DAMGO, dose response (AID 434941;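 active means earlier screen potentiator hit that boosts the TRPC4 ion channel at some dose, with a dose response; inactive means no potentiation, no dose response, or not a prior hit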;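 further: calcium entry triggered by an EC20 dose of DAMGO at the co-expressed mu-opioid receptor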)
# [9] = molecular target: Short transient receptor potential channel 6 (Mus musculus) (UniProt Q61143); experiment: TRPC6 blockade by TRPC4 inhibitor hits – cell-based, HEK293, membrane potential dye, duplicate, selectivity assay for TRPC4 inhibitor project, confirmation (AID 434948;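 active means active in primary screen and both duplicates, each dropping signal beyond three positive-control SD with fluorescence still positive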); details: HEK293 TRPC6, membrane potential dye fluorescence, at 10 µM, stimulated with maximal-effect acetylcholine; active compounds read high
# [10] = molecular target: Short transient receptor potential channel 6 (Mus musculus) (UniProt Q61143); experiment: TRPC6 opening by TRPC4 activator hits – cell-based, HEK293, membrane potential dye, duplicate, selectivity assay for TRPC4 activator project, confirmation (AID 434950); details: HEK293 TRPC6, membrane potential fluorescence, at 10 µM; activation: active compounds read high; outcome: activation;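 on activation: 0% = buffer only wells and 100% = acetylcholine maximal-effect wells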
# [11] = molecular target: Short transient receptor potential channel 6 (Mus musculus) (UniProt Q61143); experiment: positive modulators of mouse TRPC6 channel – HEK293 cells, membrane potential dye, duplicate, selectivity assay for TRPC4 potentiator project, confirmation (AID 434952;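 active means compound raising the membrane signal above positive-control mean plus 3 SD in both repeats, and a primary screen hit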); details: HEK293 TRPC6, membrane potential dye fluorescence, at 10 µM, maximal acetylcholine added after compound; active compounds read high
# [12] = molecular target: Short transient receptor potential channel 4 (Mus musculus) (UniProt Q9QUQ5); experiment: calcium flux activators in TRPC4/5HT1a cells, counter-screen for TRPC4 activator project, cell-based, second counter screen, HEK293 TRPC4/5HT1a, Fluo-4 (AID 434977;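 active means calcium signal rise above buffer-control mean plus 5 SD in both duplicates, and also a hit in the primary screen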); details: Fluo-4 calcium flux, at 10 µM; active compounds read high
# [13] = serotonin-gated TRPC4 signal block – cell-based, second counter screen, HEK293 TRPC4/5HT1a, Fluo-4, counter-screen for TRPC4 inhibitor project, confirmation (AID 434978;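 active means primary screen active whose calcium signal fell more than 3 SD beyond the full-serotonin control mean in both duplicate plates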;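 on outcome: serotonin given first at submaximal then at maximal dose after compound preincubation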); details: Fluo-4 calcium flux, at 10 µM, serotonin added to trigger calcium flux; active compounds read high
# [14] = tested on: TRPC4 (mouse), co-expressed with 5HT1a in HEK293; experiment: enhancement of serotonin-evoked TRPC4 response – cell-based, second counter screen, HEK293 TRPC4/5HT1a, Fluo-4, counter-screen for TRPC4 potentiator project, confirmation (AID 434979;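 active means signal rise over 3 SD above mean of control wells given weak agonist, in both repeats and first screen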); details: Fluo-4 calcium flux, at 10 µM, serotonin added at its EC20 dose; active compounds read high
# [15] = nonspecific calcium rise without TRPC4 – cell-based, HEK293 mu-opioid receptor line, counter-screen for TRPC4 activator project, confirmation (AID 449723;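 active means hit in primary screen, with calcium signal over 5 SD above buffer well mean in both duplicates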;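 further: counter screen cells carry the mu-opioid receptor alone and lack TRPC4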); details: HEK293 mu-opioid cells, Fluo-4 calcium fluorescence, at 10 µM; active compounds read high
# [16] = nonspecific potentiation of DAMGO calcium response – cell-based, HEK293 mu-opioid receptor line, counter-screen for TRPC4 allosteric potentiator project, confirmation (AID 449724;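 active means calcium signal rise more than 3 SD above the low-dose agonist control mean, in both duplicate plates and the primary screen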); details: HEK293 mu-opioid receptor cells, Fluo-4 calcium flux, at 10 µM, compound added before EC20 DAMGO stimulus; active compounds read high
# Sequence of Short transient receptor potential channel 6 (Mus musculus) (Q61143 whole entry, looked up): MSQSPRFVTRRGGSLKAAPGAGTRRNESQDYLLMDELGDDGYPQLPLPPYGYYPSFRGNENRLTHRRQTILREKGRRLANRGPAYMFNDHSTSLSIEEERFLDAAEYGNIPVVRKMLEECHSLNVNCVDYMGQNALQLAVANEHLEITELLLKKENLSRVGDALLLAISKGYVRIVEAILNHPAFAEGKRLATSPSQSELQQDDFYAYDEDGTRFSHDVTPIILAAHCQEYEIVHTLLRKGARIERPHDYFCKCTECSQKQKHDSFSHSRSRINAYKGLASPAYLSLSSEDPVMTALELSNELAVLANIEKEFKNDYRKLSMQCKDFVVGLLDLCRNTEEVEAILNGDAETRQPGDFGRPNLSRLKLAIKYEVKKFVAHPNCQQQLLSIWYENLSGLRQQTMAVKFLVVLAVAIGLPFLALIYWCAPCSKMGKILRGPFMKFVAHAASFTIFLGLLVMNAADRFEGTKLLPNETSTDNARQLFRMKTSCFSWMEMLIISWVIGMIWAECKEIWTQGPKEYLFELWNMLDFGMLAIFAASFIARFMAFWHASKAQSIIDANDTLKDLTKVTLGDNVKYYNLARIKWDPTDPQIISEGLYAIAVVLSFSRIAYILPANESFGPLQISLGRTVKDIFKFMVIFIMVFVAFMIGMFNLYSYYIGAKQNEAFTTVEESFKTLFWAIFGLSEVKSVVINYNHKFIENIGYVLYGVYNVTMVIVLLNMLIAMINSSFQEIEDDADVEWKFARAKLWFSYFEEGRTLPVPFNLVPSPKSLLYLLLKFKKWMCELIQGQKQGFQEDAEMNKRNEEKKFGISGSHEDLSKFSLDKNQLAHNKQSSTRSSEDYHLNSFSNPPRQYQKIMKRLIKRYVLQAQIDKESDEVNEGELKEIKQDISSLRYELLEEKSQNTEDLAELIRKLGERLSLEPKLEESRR
# Sequence of Short transient receptor potential channel 4 (Mus musculus) (Q9QUQ5 whole entry, looked up): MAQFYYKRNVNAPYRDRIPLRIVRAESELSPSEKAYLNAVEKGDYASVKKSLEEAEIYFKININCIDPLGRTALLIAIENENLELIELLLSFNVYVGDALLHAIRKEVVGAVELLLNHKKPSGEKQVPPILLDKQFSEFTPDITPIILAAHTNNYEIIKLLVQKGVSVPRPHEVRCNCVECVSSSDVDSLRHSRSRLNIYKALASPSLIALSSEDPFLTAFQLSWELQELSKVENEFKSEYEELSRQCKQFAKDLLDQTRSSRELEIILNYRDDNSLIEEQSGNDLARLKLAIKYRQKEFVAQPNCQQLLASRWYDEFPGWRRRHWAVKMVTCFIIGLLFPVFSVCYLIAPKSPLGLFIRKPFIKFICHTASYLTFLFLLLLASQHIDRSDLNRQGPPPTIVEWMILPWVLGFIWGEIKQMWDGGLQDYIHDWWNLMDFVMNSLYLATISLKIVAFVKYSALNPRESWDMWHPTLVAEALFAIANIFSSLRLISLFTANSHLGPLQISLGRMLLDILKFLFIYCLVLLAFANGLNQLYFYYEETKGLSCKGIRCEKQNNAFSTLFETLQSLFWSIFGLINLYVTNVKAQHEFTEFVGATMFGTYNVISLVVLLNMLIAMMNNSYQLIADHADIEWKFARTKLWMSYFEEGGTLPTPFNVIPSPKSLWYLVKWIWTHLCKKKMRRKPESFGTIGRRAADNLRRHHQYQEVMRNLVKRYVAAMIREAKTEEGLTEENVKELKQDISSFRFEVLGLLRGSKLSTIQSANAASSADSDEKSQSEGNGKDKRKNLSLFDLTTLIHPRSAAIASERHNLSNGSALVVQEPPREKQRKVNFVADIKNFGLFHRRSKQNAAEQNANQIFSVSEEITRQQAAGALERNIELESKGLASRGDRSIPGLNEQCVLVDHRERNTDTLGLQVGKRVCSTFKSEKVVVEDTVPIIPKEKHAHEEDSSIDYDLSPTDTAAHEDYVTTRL
compound,measurement,setting,value
COc1cccc(O)c1CN1CCCC(C(=O)c2cccc(C(F)(F)F)c2)C1 (stereo not given),outcome,[1],inactive
same,outcome,[2],inactive
same,outcome,[3],inactive
same,outcome,[4],inactive
same,inhibition,[5],70% (active)
same,outcome,[6],inactive
same,outcome,[7],inactive
same,outcome,[8],inactive
same,outcome,[9],inactive
same,outcome,[10],inactive
same,outcome,[11],inactive
same,outcome,[12],inactive
same,inhibition,[13],34.3% (active)
same,outcome,[14],inactive
same,outcome,[15],inactive
same,outcome,[16],inactive
CCCn1c(NC(=O)c2cccc(S(=O)(=O)N3CCCC3)c2)nc2ccccc21,outcome,[1],inactive
same,outcome,[2],inactive
same,potentiation,[3],11% (active)
same,potentiation,[4],64% (active)
same,inhibition,[5],87% (active)
same,outcome,[6],inactive
same,outcome,[7],inactive
same,outcome,[8],inactive
same,outcome,[9],inactive
same,outcome,[10],inactive
same,outcome,[11],inactive
same,outcome,[12],inactive
same,outcome,[13],inactive
same,potentiation,[14],24.4% (active)
same,outcome,[15],inactive
same,outcome,[16],inactive
Cc1cccc(CCN(C(=O)c2snc(C(N)=O)c2N)C(C(=O)NCC2CCCO2)c2ccc(F)cc2)c1 (stereo not given),outcome,[1],inactive
same,outcome,[2],inactive
same,outcome,[3],inactive
same,outcome,[4],inactive
same,inhibition,[5],74% (active)
same,inhibition,[6],68% (active)
same,outcome,[7],inactive
same,outcome,[8],inactive
same,outcome,[9],inactive
same,outcome,[10],inactive
same,outcome,[11],inactive
same,outcome,[12],inactive
same,inhibition,[13],46.3% (active)
same,outcome,[14],inactive
same,outcome,[15],inactive
same,outcome,[16],inactive
Cc1ncsc1CCOC(=O)C12CC3CC(CC(C3)C1)C2,outcome,[1],inactive
same,outcome,[2],inactive
same,outcome,[3],inactive
same,outcome,[4],inactive
same,inhibition,[5],94% (active)
same,outcome,[6],inactive
same,outcome,[7],inactive
same,outcome,[8],inactive
same,outcome,[9],inactive
same,outcome,[10],inactive
same,outcome,[11],inactive
same,outcome,[12],inactive
same,inhibition,[13],17.8% (active)
same,outcome,[14],inactive
same,outcome,[15],inactive
same,outcome,[16],inactive
COc1ccc(CNC(=O)CN(C)Cc2ccccc2F)cc1OC,outcome,[1],inactive
same,outcome,[2],inactive
same,outcome,[3],inactive
same,outcome,[4],inactive
same,inhibition,[5],86% (active)
same,outcome,[6],inactive
same,outcome,[7],inactive
same,outcome,[8],inactive
same,outcome,[9],inactive
same,outcome,[10],inactive
same,outcome,[11],inactive
same,outcome,[12],inactive
same,inhibition,[13],34.9% (active)
same,outcome,[14],inactive
same,outcome,[15],inactive
same,outcome,[16],inactive
Cc1ccc2nc(C)c3c(c2c1)N(c1ccc(F)cc1)CC3,outcome,[1],inactive
same,outcome,[2],inactive
same,outcome,[3],inactive
same,outcome,[4],inactive
same,inhibition,[5],90% (active)
same,inhibition,[6],71% (active)
same,outcome,[7],inactive
same,outcome,[8],inactive
same,inhibition,[9],25% (active)
same,outcome,[10],inactive
same,outcome,[11],inactive
same,outcome,[12],inactive
same,inhibition,[13],33.8% (active)
same,outcome,[14],inactive
same,outcome,[15],inactive
same,outcome,[16],inactive
COc1ccc(/C=C/C(=O)Oc2cc(O)cc(O)c2)cc1,outcome,[1],inactive
same,outcome,[2],inactive
same,outcome,[3],inactive
same,outcome,[4],inactive
same,inhibition,[5],96% (active)
same,outcome,[6],inactive
same,outcome,[7],inactive
same,outcome,[8],inactive
same,outcome,[9],inactive
same,outcome,[10],inactive
same,outcome,[11],inactive
same,outcome,[12],inactive
same,inhibition,[13],27.4% (active)
same,outcome,[14],inactive
same,outcome,[15],inactive
same,outcome,[16],inactive
Cc1ccc(-n2nc(-c3cccs3)cc2C(=O)NCC2CCCO2)c(C)c1 (stereo not given),outcome,[1],inactive
same,outcome,[2],inactive
same,outcome,[3],inactive
same,outcome,[4],inactive
same,inhibition,[5],79% (active)
same,outcome,[6],inactive
same,outcome,[7],inactive
same,outcome,[8],inactive
same,outcome,[9],inactive
same,activation,[10],32% (active)
same,outcome,[11],inactive
same,outcome,[12],inactive
same,outcome,[13],inactive
same,outcome,[14],inactive
same,outcome,[15],inactive
same,outcome,[16],inactive
CCOC(=O)C1(Cc2ccccc2)CCN(CC2CC=CCC2)CC1 (stereo not given),outcome,[1],inactive
same,outcome,[2],inactive
same,outcome,[3],inactive
same,outcome,[4],inactive
same,inhibition,[5],93% (active)
same,outcome,[6],inactive
same,outcome,[7],inactive
same,outcome,[8],inactive
same,outcome,[9],inactive
same,outcome,[10],inactive
same,outcome,[11],inactive
same,outcome,[12],inactive
same,outcome,[13],inactive
same,outcome,[14],inactive
same,outcome,[15],inactive
same,outcome,[16],inactive
O=C(c1cccc(C(=O)N2CCN(c3ccc(F)cc3)CC2)c1)N1CCN(c2ccc(F)cc2)CC1,outcome,[1],inactive
same,outcome,[2],inactive
same,outcome,[3],inactive
same,outcome,[4],inactive
same,inhibition,[5],88% (active)
same,inhibition,[6],53% (active)
same,outcome,[7],inactive
same,outcome,[8],inactive
same,outcome,[9],inactive
same,outcome,[10],inactive
same,outcome,[11],inactive
same,outcome,[12],inactive
same,inhibition,[13],42% (active)
same,outcome,[14],inactive
same,outcome,[15],inactive
same,outcome,[16],inactive
CCC1CCCCN1CCN1C(=O)C2C(C(=O)Nc3ccc(OC)cc3)C3C=CC2(O3)C1C(=O)NC1CCCCC1 (stereo not given),outcome,[1],inactive
same,outcome,[2],inactive
same,outcome,[3],inactive
same,outcome,[4],inactive
same,inhibition,[5],96% (active)
same,inhibition,[6],90% (active)
same,outcome,[7],inactive
same,outcome,[8],inactive
same,outcome,[9],inactive
same,outcome,[10],inactive
same,outcome,[11],inactive
same,outcome,[12],inactive
same,outcome,[13],inactive
same,outcome,[14],inactive
same,outcome,[15],inactive
same,outcome,[16],inactive
CCCCN=C(Nc1ccc(Cl)cc1)c1cccnc1,outcome,[1],inactive
same,outcome,[2],inactive
same,outcome,[3],inactive
same,outcome,[4],inactive
same,inhibition,[5],82% (active)
same,inhibition,[6],54% (active)
same,outcome,[7],inactive
same,outcome,[8],inactive
same,outcome,[9],inactive
same,outcome,[10],inactive
same,outcome,[11],inactive
same,outcome,[12],inactive
same,outcome,[13],inactive
same,outcome,[14],inactive
same,outcome,[15],inactive
same,outcome,[16],inactive
CCCCNCc1cc(Cl)c(OCCC)c(OCC)c1,outcome,[1],inactive
same,outcome,[2],inactive
same,outcome,[3],inactive
same,outcome,[4],inactive
same,inhibition,[5],86% (active)
same,outcome,[6],inactive
same,outcome,[7],inactive
same,outcome,[8],inactive
same,outcome,[9],inactive
same,outcome,[10],inactive
same,outcome,[11],inactive
same,outcome,[12],inactive
same,outcome,[13],inactive
same,outcome,[14],inactive
same,outcome,[15],inactive
same,outcome,[16],inactive
CNCc1c(OCc2ccccc2)ccc2ccccc12,outcome,[1],inactive
same,outcome,[2],inactive
same,outcome,[3],inactive
same,outcome,[4],inactive
same,inhibition,[5],92% (active)
same,outcome,[6],inactive
same,outcome,[7],inactive
same,outcome,[8],inactive
same,inhibition,[9],46% (active)
same,outcome,[10],inactive
same,outcome,[11],inactive
same,outcome,[12],inactive
same,inhibition,[13],34.9% (active)
same,outcome,[14],inactive
same,outcome,[15],inactive
same,outcome,[16],inactive
CCCSc1nc(N)nc(-c2cccs2)c1C#N,outcome,[1],inactive
same,outcome,[2],inactive
same,outcome,[3],inactive
same,outcome,[4],inactive
same,inhibition,[5],89% (active)
same,inhibition,[6],50% (active)
same,outcome,[7],inactive
same,outcome,[8],inactive
same,outcome,[9],inactive
same,outcome,[10],inactive
same,outcome,[11],inactive
same,outcome,[12],inactive
same,inhibition,[13],36.8% (active)
same,outcome,[14],inactive
same,outcome,[15],inactive
same,outcome,[16],inactive
